Experimental findings from PubChem BioAssay (NCATS) are described below.

Inconclusive results are not listed. The source made the active and inactive calls. Unless noted, the call rests on the fitted dose curve; in most records, active means well fitted curve in the direction sought with a large enough effect; inconclusive means small, poorly fitted or top-dose-only effect, or another doubt; inactive means no such curve, though single readings can be large; an effect the other way counts as inactive or inconclusive.

Assay [1] addresses Catechol O-methyltransferase (Homo sapiens) (UniProt P21964). The assay can be described thus: Confirmatory Screen for Target Class Profiling of Small Molecule Inhibitors of Methyltransferases (AID 1745852; calls by dose curve; on activity change, negative = inhibition: on the % scale 0 is the no-effect control and ±100 the full control effect). The conditions noted are these: MTase-Glo luminescence, SAH detection, recombinant enzyme; measured here: COMT max response; stronger effect = lower value.
For assay [2], the target named is Guanidinoacetate N-methyltransferase (Homo sapiens) (UniProt Q14353). The description is as above. To be noted: activity change, negative = inhibition: at 57.3 µM (top of the series) unless noted.
The target of assay [3] is Nicotinamide N-methyltransferase (Homo sapiens) (UniProt P40261). The assay is described as above. To be noted: MTase-Glo luminescence, SAH detection, recombinant enzyme; measured here: NNMT max response; stronger effect = lower value.
Assay [4] concerns the target Phenylethanolamine N-methyltransferase (Homo sapiens) (UniProt P11086). Described as above. The conditions noted are these: MTase-Glo luminescence, SAH detection, recombinant enzyme; measured here: PNMT max response; stronger effect = lower value.
The target of assay [5] is Glutathione peroxidase 1 (Homo sapiens) (UniProt P07203). Briefly: Primary qHTS Assay for Inhibitors of Recombinant Selenoprotein Glutathione Peroxidase 1 (GPX1) (AID 1845191). Further: nearly all actives have a fitted effect of over 65% in size. The procedure, abridged:
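10 nM GPX1 + cpd, 30 min RT; start w/ 1 mM GSH, 0.5 mM cumene hydroperoxide, 0.5 mM NADPH, 100 nM GR, 0.01% BSA; buffer 50 mM Tris-HCl pH 7.5, 2 mM EDTA, 150 mM NaCl; Fl 340/450, 0 & 15 min.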
A general note: In qHTS, concentration-response curves come from the screen itself.

Assay [6] addresses Luciferin 4-monooxygenase (Photinus pyralis) (UniProt P08659). The assay can be described thus: Primary firefly luciferase (FLuc) qHTS assay for identification of artifact compounds. (AID 1845220). Further: nearly all actives have a fitted effect of over 60% in size. Further: potency means the concentration at half of the fitted maximal effect.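 On activity change, negative = inhibition: plate controls were DMSO vehicle for no effect and no enzyme for full effect.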 Put shortly: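 Cell-free, 1536-well qHTS. Buffer pH 7.6 with 0.01% Tween-20 and 0.05% BSA; 10 uM D-luciferin, 10 uM ATP; 10 nM P. pyralis luciferase; luminescence after 5 min.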
The nature of assay [7]: Primary fluorescence-based thiol-reactive (MSTI) qHTS assay for identification of artifact compounds. (AID 1845221). Further: nearly all actives have a fitted effect of over 65% in size. Further: potency means the concentration at half of the fitted maximal effect. Put shortly: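 Thiol-reactive compounds detected by quenching of 4 uM MSTI fluorescence (525/598 nm) after 1 h room-temperature dark incubation in PBS pH 7.4, 2% DMSO. qHTS titration; percent inhibition Hill-fitted against Acetyl-MSTI/MSTI controls.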
For assay [8], the system named is Nanoluciferase (engineered Oplophorus gracilirostris luciferase). Briefly: Primary Nanoluciferase (NLuc) qHTS assay for identification of artifact compounds. (AID 1845222).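 Further: 0% = DMSO and -100% = no enzyme.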 Put shortly: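 Compounds are pinned into diluted (1:55) conditioned medium of NLuc-expressing S16 cells and held 15 min at room temperature protected from light. Nano-Glo substrate follows, and luminescence is read 5 min later.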

Assay [9] is described as follows: Primary redox qHTS assay for identification of artifact compounds. (AID 1845223).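 Further: 0% = DMSO and 100% = reference compound.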 The procedure, abridged: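 Amplex Red (25 uM) and HRP (250 mU/mL) in HBSS, with compounds for 15 min, then 250 uM DTT for 30 min, room temperature, dark. Fluorescence 525/598 nm read; normalized to DMSO and 10 uM DA3003; Hill fit.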
The nature of assay [10]: NCATS anti-infectives library activity on HEK293 viability as a counter-qHTS vs the C. elegans viability qHTS (AID 1745854). Further: on the % scale 0 is the no-effect control and ±100 the full control effect. The procedure, abridged:
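HEK293 cells, 1500 per well, exposed 24 hr at 37C in 5% CO2 to compounds in a 1:5 titration, up to 41.7 uM final. Viability read as CellTiter-Glo luminescence after 10 min at room temperature.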

The target in assay [11] is Phospholipid hydroperoxide glutathione peroxidase GPX4 (Homo sapiens) (UniProt P36969). The assay can be described thus: Primary qHTS Assay for Inhibitors of Recombinant Selenoprotein Glutathione Peroxidase 4 (GPX4) (AID 1845192). Further: nearly all actives have a fitted effect of over 65% in size. On activity change, negative = inhibition: on the % scale 0 is the no-effect control and ±100 the full control effect. Put shortly:
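NADPH consumption, followed by fluorescence at 340/450 nm between 0 and 15 min, reports GPX4 activity via coupled glutathione reductase (100 nM). Enzyme 200 nM was pre-exposed to compound 30 min; 0.5 mM cumene hydroperoxide and 1 mM GSH served as substrates.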

A short description of assay [12]: Primary qHTS for inhibitors of nuclear receptor binding SET domain protein 2 (NSD2) in an RCH-ACV wild type WT cells (2C) (AID 1645877). Further: potency means the concentration at half of the fitted maximal effect; nearly all actives have a fitted effect of over 70% in size.

Phospholipid hydroperoxide glutathione peroxidase GPX4 (Homo sapiens), sequence (P36969 whole entry, looked up): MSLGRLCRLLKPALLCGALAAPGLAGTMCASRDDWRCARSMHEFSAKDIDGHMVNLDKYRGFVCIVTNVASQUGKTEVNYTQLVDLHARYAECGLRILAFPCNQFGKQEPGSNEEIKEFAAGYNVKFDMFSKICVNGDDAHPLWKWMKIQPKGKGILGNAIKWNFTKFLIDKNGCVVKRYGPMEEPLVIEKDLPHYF
Nicotinamide N-methyltransferase (Homo sapiens), sequence (P40261 whole entry, looked up): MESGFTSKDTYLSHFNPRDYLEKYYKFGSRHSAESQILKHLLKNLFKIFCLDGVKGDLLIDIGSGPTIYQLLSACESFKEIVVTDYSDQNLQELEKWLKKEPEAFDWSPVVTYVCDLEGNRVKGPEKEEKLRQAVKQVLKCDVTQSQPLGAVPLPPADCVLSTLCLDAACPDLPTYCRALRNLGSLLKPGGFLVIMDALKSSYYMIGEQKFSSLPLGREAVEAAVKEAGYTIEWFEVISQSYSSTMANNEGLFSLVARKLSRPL
Catechol O-methyltransferase (Homo sapiens), sequence (P21964 whole entry, looked up): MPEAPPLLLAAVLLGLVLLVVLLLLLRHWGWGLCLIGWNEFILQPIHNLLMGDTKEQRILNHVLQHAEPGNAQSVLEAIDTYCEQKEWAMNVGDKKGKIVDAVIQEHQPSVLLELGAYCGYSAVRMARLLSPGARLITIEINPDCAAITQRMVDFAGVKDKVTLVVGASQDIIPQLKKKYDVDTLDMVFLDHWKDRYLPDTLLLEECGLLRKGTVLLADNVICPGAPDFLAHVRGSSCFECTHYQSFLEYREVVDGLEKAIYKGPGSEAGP
Glutathione peroxidase 1 (Homo sapiens), sequence (P07203 whole entry, looked up): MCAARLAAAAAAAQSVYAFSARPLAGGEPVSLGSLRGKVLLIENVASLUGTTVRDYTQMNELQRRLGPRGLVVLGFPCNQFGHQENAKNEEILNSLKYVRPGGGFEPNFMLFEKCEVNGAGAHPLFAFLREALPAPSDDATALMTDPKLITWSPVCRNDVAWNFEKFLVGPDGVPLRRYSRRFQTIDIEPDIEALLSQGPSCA
Phenylethanolamine N-methyltransferase (Homo sapiens), sequence (P11086 whole entry, looked up): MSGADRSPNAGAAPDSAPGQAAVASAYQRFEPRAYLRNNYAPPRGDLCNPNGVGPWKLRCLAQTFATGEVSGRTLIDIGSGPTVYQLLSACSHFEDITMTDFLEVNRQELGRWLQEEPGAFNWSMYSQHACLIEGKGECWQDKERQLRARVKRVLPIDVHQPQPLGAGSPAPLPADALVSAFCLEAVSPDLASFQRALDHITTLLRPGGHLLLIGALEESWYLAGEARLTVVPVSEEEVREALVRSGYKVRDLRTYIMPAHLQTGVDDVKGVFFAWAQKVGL

Take `CC1=C(C(=O)OCc2ccccc2)C(c2ccc(-c3ccccc3)cc2)NC(=O)N1CCCCCC(=O)O` (stereo not given): the values for the activity in assay [1], in assay [3] and in assay [4] were -3.43%, -35.4% and 2.18%, respectively. In [2], the activity change, negative = inhibition is 0%. Further, the Potency entry in assay [5], in assay [6], in assay [7], in assay [8] and in assay [9] was “inactive” throughout.
For `Nc1ncnc2c([C@@H]3N[C@H](CO)[C@@H](O)[C@H]3O)c[nH]c12`, the Potency result in assay [10], in [5], in assay [11], in assay [6], in assay [7] and in assay [8] was “inactive” throughout.
For `COC(C(=O)N1Cc2[nH]nc(NC(=O)c3ccc(N4CCN(C)CC4)cc3)c2C1)c1ccccc1` (stereo not given), the Potency in [12] is 45.9 nM (active). The Potency entry in [11], in assay [6], in assay [8] and in assay [9] was “inactive” each time.
Take `COc1ccc(C2(O)CCC(N3CC[C@@H](NC(=O)CNC(=O)c4cccc(C(F)(F)F)c4)C3)CC2)cn1` (stereo not given in full): the figures for the activity in assay [1], in [3] and in assay [4] were -5.05%, 0.219% and 0.417%, respectively. For the same compound, the activity change, negative = inhibition in [2] was -4.96%. For the same compound, the Potency result in assay [5], in [11], in assay [6], in assay [7] and in assay [8] was “inactive” each time.
On to `COc1cc2c(cc1OC)N1C(=O)C[C@]34C=CCN5CC[C@@H]2[C@@H](CC3)[C@]514`, for which the activity in assay [1] is -18.8%; in [3] it was 1.78%; in assay [4], 3.88%. The Potency entry in assay [2], in assay [5], in [11], in assay [6], in assay [7] and in assay [8] was “inactive” each time.
Regarding `N#Cc1cnc2cnc(NCc3cccnc3)cc2c1Nc1ccc(F)c(Cl)c1`, the activity in assay [1] was -10.6%; in assay [3] it was -57.3%; in [4] it was -6.2%. Besides, the activity change, negative = inhibition in assay [2] is -3.05%. Moreover, the Potency result in assay [5], in [11], in assay [6], in assay [7], in assay [8] and in assay [9] was “inactive” in each case.
Regarding `C[C@@H]1CCC/C=C/[C@H]2CC(=O)C[C@@H]2[C@@H](O)/C=C/C(=O)O1`, the Potency result in assay [5], in assay [11] and in assay [6] was “inactive” in each case.
Turning to `CCN(CC)Cc1ccc(C(=O)N(CCc2ccccc2OC)[C@@H]2CCNC2)cc1`, the Potency result in assay [10], in assay [5], in [11], in [6], in assay [7] and in assay [8] was “inactive” in each case. Moreover, the Potency result in assay [9] was “inactive”.
For `CNS(=O)(=O)CC1CCC(N(C)c2ncnc3[nH]ccc23)CC1` (stereo not given), the activity in assay [1] is -6.68%; in assay [3] it was -58.2%; in [4], -84.3%. Also, in [2], the activity change, negative = inhibition is -4.35%. Besides, the Potency result in [5], in assay [11], in [6], in assay [8] and in assay [9] was “inactive” in each case.
With `CCOCCOC(=O)/C=C/c1ccc(OC)cc1`, the Potency result in assay [5] and in assay [11] was “inactive” throughout.
As to `COc1cc(OC)cc(C(=O)Nc2ccc(Cl)c(-c3nc4ccc(N(C)C)cc4[nH]3)c2)c1`, the activity in [1] is -4.1%; in assay [3], -8.83%; in assay [4] it was -5.51%. In assay [2], the activity change, negative = inhibition was -3.69%. Also, the Potency entry in [5], in assay [11], in assay [8] and in assay [9] was “inactive” in each case. Further, the Potency in [6] is 8490 nM (active); in assay [7], 3770 nM (active).
On to `Cc1cnc(Nc2ccc(F)cc2Cl)nc1-c1c[nH]c(C(=O)NC(CO)c2cccc(Cl)c2)c1` (stereo not given), for which the Potency is 2300 nM (active) in [12] and 2670 nM (active) in assay [7]. Besides, the Potency entry in assay [6] and in assay [8] was “inactive” in each case.
`CC(=O)O[C@@H]1c2c3c(cc(O)c2C(=O)O[C@@H]1C)O[C@@]1(C)[C@@H](O)C[C@H]2C(C)(C)C(=O)C=C[C@]2(C)[C@@H]1C3`: the Potency result in [5], in [11], in assay [6], in assay [7], in [8] and in assay [9] was “inactive” throughout.
As to `CCC(C)C(=O)O[C@H]1CCC=C2C=C[C@H](C)[C@H](CC[C@@H](O)C[C@@H](O)CC(=O)O)[C@H]21` (stereo not given in full), the Potency entry in [5], in [11], in assay [6], in [7] and in assay [8] was “inactive” in each case.
Regarding `C[C@H]1C(=O)N2c3ccccc3[C@@]3(O)C[C@@H]4C(=O)N[C@](C)(c5nc6ccccc6c(=O)n54)N1[C@@H]23`, the Potency entry in assay [5], in assay [11], in assay [6], in assay [7] and in assay [8] was “inactive” each time.
Turning to `Cc1csc(NC(=O)c2ccc(COc3cccc(Cl)c3)o2)n1`, the Potency entry in [5], in [11], in assay [6], in [7], in [8] and in [9] was “inactive” each time.
Turning to `CO[C@H]1/C=C/[C@@](C)(O)/C=C/C(=O)O[C@H](C)[C@@H](C)CC/C=C/1C`, the Potency result in [5], in [11], in [6], in [7], in [8] and in assay [9] was “inactive” in each case.
Take `Cc1nc2ccc(Oc3ccc(F)cc3)cc2c(=O)n1C[C@H]1CCCN(C(C)C)C1`: the Potency entry in [5], in assay [11], in [6], in assay [7] and in assay [8] was “inactive” in each case.
Consider `Cc1ccc(S(=O)(=O)n2ccc(-c3c(-c4ccc(Cl)cc4)noc3C)n2)cc1`, for which the Potency result in [5], in assay [11], in [6], in assay [7], in assay [8] and in [9] was “inactive” each time.
For `C[C@H](Oc1ccc(S(C)(=O)=O)cc1C(=O)N1CCN(c2ncc(C(F)(F)F)cc2F)CC1)C(F)(F)F`, the Potency result in [5], in assay [11], in assay [6], in [7], in assay [8] and in assay [9] was “inactive” in each case.
Consider `CC1=CC(=O)C2C(C)(C)CCC[C@]2(C)[C@H]1CO` (stereo not given in full), for which the Potency entry in assay [5], in [11], in assay [6], in assay [7], in assay [8] and in [9] was “inactive” in each case.
Turning to `C=C(C)[C@@H]1CC[C@]2(C)CC[C@]3(C)[C@H](CC[C@@H]4[C@@]5(C)CC[C@@H](O)C(C)(C)[C@@H]5CC[C@]43C)[C@@H]12`, the Potency entry in [5], in assay [11], in [6], in assay [7], in [8] and in assay [9] was “inactive” each time.
